Measured values: PubChem BioAssay (Tox21)
Records with an inconclusive call do not appear. Calls of active or inactive are those of the source. Unless noted, the call rests on the fitted dose curve; in most records, active means well fitted curve in the direction sought with a large enough effect in the repeat runs; inconclusive means weak or mixed curves; inactive means no such curve, though single readings can be large; an effect the other way counts as inactive or inconclusive.

Key:
[1] = qHTS assay to identify small molecule agonists of the peroxisome proliferator-activated receptor delta (PPARd) signaling pathway - cell viability counter screen (AID 743211); further: on the % scale 0 is the no-effect control and ±100 the full control effect; nearly all actives have a fitted effect of over 55% in size
How it was run: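 Viability was measured as CellTiter-Glo luminescence (30 min, room temperature) in the same wells as the beta-lactamase readout. GeneBLAzer PPARd UAS-bla HEK293H cells received compound after 5 h plating and were incubated 17 h at 37 C.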

[2] = target: Peroxisome proliferator-activated receptor delta (Homo sapiens) (UniProt Q03181); test: qHTS assay to identify small molecule agonists of the peroxisome proliferator-activated receptor delta (PPARd) signaling pathway (AID 743212; calls by dose curve; further: on the % scale 0 is the no-effect control and ±100 the full control effect)
Peroxisome proliferator-activated receptor delta (Homo sapiens), sequence (Q03181 whole entry, looked up): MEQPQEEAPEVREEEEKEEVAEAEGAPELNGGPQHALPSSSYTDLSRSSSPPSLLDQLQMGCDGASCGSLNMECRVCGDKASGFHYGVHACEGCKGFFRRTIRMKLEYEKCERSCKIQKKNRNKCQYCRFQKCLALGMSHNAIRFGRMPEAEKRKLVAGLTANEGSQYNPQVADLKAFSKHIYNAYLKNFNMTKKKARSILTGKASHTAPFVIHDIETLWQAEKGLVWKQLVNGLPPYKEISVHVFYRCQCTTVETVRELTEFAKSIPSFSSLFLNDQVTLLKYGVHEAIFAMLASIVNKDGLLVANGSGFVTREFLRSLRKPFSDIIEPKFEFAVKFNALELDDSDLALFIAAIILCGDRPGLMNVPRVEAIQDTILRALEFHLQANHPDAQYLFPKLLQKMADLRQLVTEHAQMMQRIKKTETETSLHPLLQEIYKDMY
How it was run: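 A PPARd-bla HEK293H line with beta-lactamase under an Upstream Activator Sequence is treated with compounds at 37 C. Substrate loading for 2 h at room temperature precedes the fluorescence measurement.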

[3] = qHTS assay to identify small molecule antagonists of the peroxisome proliferator-activated receptor delta (PPARd) signaling pathway - cell viability counter screen (AID 743213); further: on the % scale 0 is the no-effect control and ±100 the full control effect; nearly all actives have a fitted effect of over 50% in size
How it was run: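 Cytotoxicity counter screen: CellTiter-Glo luminescence read 30 min after addition, in the same wells as the reporter assay. There, PPARd UAS-bla HEK293H cells (3000/well) were treated 17 h at 37 C with compound and 300 nM L165041.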

[4] = target: Peroxisome proliferator-activated receptor delta (Homo sapiens) (UniProt Q03181); test: qHTS assay to identify small molecule antagonists of the peroxisome proliferator-activated receptor delta (PPARd) signaling pathway (AID 743215; active means well fitted inhibition curve with a large enough effect in the signal ratio in the repeat runs, not every such curve was filed as active; the % refers to the signal ratio;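 further: cells stimulated with agonist L165041 at 300 nM final during compound exposure; series mostly up to about 62 µM; on the % scale 0 is the no-effect control and ±100 the full control effect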)
How it was run: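 Read-out is beta-lactamase FRET fluorescence, measured 2 h after substrate addition at room temperature. Beforehand, UAS-bla HEK293H cells carrying the PPARd reporter were exposed to compounds with L165041 at 300 nM final for 17 h at 37 C.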

[5] = qHTS assay to identify small molecule agonists of the farnesoid-X-receptor (FXR) signaling pathway - cell viability counter screen (AID 743218); further: on the % scale 0 is the no-effect control and ±100 the full control effect; nearly all actives have a fitted effect of over 45% in size
How it was run: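 HEK 293T FXR-bla cells; 5 h pre-incubation, 16 h compound exposure at 37 C; LiveBLAzer substrate 2 h RT, then CellTiter-Glo 30 min RT, luminescence.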

[6] = target: Bile acid receptor (Homo sapiens) (UniProt Q96RI1); test: qHTS assay to identify small molecule agonists of the farnesoid-X-receptor (FXR) signaling pathway (AID 743220; active means well fitted activation curve with a large enough effect in the signal ratio in the repeat runs, not every such curve was filed as active; the % refers to the signal ratio; further: on the % scale 0 is the no-effect control and ±100 the full control effect)
Bile acid receptor (Homo sapiens), sequence (Q96RI1 whole entry, looked up): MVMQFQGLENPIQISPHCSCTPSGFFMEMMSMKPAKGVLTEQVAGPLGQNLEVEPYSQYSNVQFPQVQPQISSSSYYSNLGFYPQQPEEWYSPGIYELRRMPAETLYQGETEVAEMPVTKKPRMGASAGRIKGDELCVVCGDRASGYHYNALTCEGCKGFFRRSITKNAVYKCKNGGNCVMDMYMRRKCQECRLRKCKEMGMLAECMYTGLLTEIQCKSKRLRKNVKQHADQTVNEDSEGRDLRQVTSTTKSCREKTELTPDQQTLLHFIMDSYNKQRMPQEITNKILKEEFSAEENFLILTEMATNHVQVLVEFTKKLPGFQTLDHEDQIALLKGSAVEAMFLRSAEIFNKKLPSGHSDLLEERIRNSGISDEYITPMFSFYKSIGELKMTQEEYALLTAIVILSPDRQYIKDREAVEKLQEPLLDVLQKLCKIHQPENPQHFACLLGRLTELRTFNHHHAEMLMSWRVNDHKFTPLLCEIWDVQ
How it was run: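 Beta-lactamase reporter under UAS control in GeneBLAzer FXR HEK 293T cells (5000/well) measured with LiveBLAzer FRET substrate after 2 h at room temperature. Compound exposure lasted 16 h at 37C.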

[7] = qHTS assay to identify small molecule antagonists of the farnesoid-X-receptor (FXR) signaling pathway - cell viability counter screen (AID 743221; active means well fitted cell-killing curve with a large enough effect in the repeat runs, not every such curve was filed as active; further: on the % scale 0 is the no-effect control and ±100 the full control effect; nearly all actives have a fitted effect of over 50% in size)
How it was run: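 Cytotoxicity counter screen run in the FXR-bla reporter wells: HEK 293T cells exposed to compound with 50 uM (final) chenodeoxycholic acid for 16 h, 37 C, then viability measured by CellTiter-Glo luminescence after 30 min, room temperature.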

[8] = target: Vitamin D3 receptor (Homo sapiens) (UniProt P11473); test: qHTS assay to identify small molecule agonists of the vitamin D receptor (VDR) signaling pathway (AID 743222; calls by dose curve; further: on the % scale 0 is the no-effect control and ±100 the full control effect)
Vitamin D3 receptor (Homo sapiens), sequence (P11473 whole entry, looked up): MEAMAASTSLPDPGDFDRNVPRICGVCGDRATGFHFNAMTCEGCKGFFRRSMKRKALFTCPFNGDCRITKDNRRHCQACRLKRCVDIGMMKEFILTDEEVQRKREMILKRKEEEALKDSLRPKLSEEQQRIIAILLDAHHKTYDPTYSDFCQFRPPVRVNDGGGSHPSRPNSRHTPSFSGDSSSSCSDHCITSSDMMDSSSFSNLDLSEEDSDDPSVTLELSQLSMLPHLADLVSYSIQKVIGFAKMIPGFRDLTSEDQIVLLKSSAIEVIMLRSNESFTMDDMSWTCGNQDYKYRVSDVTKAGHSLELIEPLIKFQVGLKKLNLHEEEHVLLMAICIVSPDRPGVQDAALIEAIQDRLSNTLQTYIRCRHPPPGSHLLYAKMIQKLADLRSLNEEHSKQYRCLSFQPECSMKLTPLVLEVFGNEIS
How it was run: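 VDR-bla cells, 2,000/well; 4 h preincubation 37C; cpd (DMSO) 16 h; LiveBLAzer B/G substrate 2 h RT; fluorescence intensity read.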

[9] = target: Vitamin D3 receptor (Homo sapiens) (UniProt P11473); test: qHTS assay to identify small molecule antagonists of the vitamin D receptor (VDR) signaling pathway (AID 743223; active means well fitted inhibition curve with a large enough effect in the signal ratio in the repeat runs, not every such curve was filed as active; the % refers to the signal ratio; further: on the % scale 0 is the no-effect control and ±100 the full control effect)
How it was run: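 Antagonist mode: compound added to VDR-bla cells alongside agonist 1alpha,25-dihydroxyvitamin D3 (3 nM final), incubation 16 h at 37C. Read-out is LiveBLAzer FRET fluorescence, 2 h at room temperature.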

[10] = qHTS assay to identify small molecule agonists of the vitamin D receptor (VDR) signaling pathway - cell viability counter screen (AID 743224); further: series mostly up to about 63 µM; on the % scale 0 is the no-effect control and ±100 the full control effect; nearly all actives have a fitted effect of over 50% in size
How it was run: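 Luminescence from CellTiter-Glo, read after 30 min at room temperature, reports viability of VDR-bla cells treated with compounds for 16 h at 37C in the wells used for the beta-lactamase FRET read.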

[11] = qHTS assay to identify small molecule antagonists of the vitamin D receptor (VDR) signaling pathway - cell viability counter screen (AID 743225); further: on the % scale 0 is the no-effect control and ±100 the full control effect; nearly all actives have a fitted effect of over 50% in size
How it was run: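 Cytotoxicity counter screen read by CellTiter-Glo luminescence (30 min, room temperature) in the same wells as the VDR-bla antagonist readout. HEK 293T VDR-UAS-bla cells had 16 h at 37C with compound and 3 nM (final) 1-alpha,25-dihydroxyvitamin D3, then 2 h with FRET substrate.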

[12] = qHTS assay to identify small molecule agonists of the NFkB signaling pathway (AID 1159509; active means well fitted curve in the direction sought with a large enough effect in the signal ratio in the repeat runs, not every such curve was filed as active; the % refers to the signal ratio)
How it was run: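 NFkB-bla ME-180 cells carry a beta-lactamase reporter under an NF-kB response element. They were plated overnight, then exposed to compounds for 5 h at 37 C. Read-out is LiveBLAzer FRET after 1.5 hr at room temperature (405 nm excitation; 460/530 nm emission).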

[13] = qHTS assay to identify small molecule agonists of the NFkB signaling pathway - cell viability counter screen (AID 1159515; calls by dose curve; further: series mostly up to about 61 µM; on the % scale 0 is the no-effect control and ±100 the full control effect; nearly all actives have a fitted effect of over 55% in size)
How it was run: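 Luminescence from CellTiter-Glo (30 min, room temperature) gives viability, measured in the same wells as the beta-lactamase reporter read. Cells were NFkB-bla ME-180, 2,000 per well, treated 5 hr with compounds.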

[14] = qHTS assay to identify small molecule agonists of the endoplasmic reticulum stress response signaling pathway (AID 1159516; active means well fitted activation curve with a large enough effect in the signal ratio in the repeat runs, not every such curve was filed as active; the % refers to the signal ratio; further: on the % scale 0 is the no-effect control and ±100 the full control effect)
How it was run: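 Read-out is beta-lactamase cleavage of a FRET substrate (405 nm excitation; 460 and 530 nm emissions) in ESRE-bla HeLa cells after a 5 hr compound exposure at 37 C. Substrate incubation ran 2 hr at room temperature.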

[15] = qHTS assay to identify small molecule agonists of the endoplasmic reticulum stress response signaling pathway - cell viability counter screen (AID 1159517; calls by dose curve)
How it was run: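 CellTiter-Glo was added to wells already read for beta-lactamase FRET, and luminescence was recorded 30 min later. Cells: ESRE-bla HeLa, 1,500 per well, compound exposure 5 hr at 37 C.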

[16] = qHTS assay to identify small molecule antagonists of the retinoid-related orphan receptor gamma (ROR-gamma) signaling pathway - cell viability counter screen (AID 1159520)
How it was run: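 Tet-on ROR gamma CHO cells (1,000/well) were plated 4 hr, given compounds in DMSO for 2 hr at 37 C, then induced with 1 uM final doxycycline for 16 hr. Viability was read as ATP by CellTiter-Glo luminescence after 30 min.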

[17] = target: Nuclear receptor ROR-gamma (Homo sapiens) (UniProt P51449); test: qHTS assay to identify small molecule antagonists of the retinoid-related orphan receptor gamma (ROR-gamma) signaling pathway (AID 1159521)
How it was run: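 Antagonist read-out: drop in luminescence (ONE-Glo) from an RORE-LUC reporter in CHO cells with doxycycline-inducible ROR-gamma; 2 hr compound pretreatment, 1 uM doxycycline, 16 hr incubation at 37 C.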

[18] = qHTS assay to identify small molecule agonists of the AP-1 signaling pathway - cell viability counter screen (AID 1159525; calls by dose curve; further: nearly all actives have a fitted effect of over 55% in size)
How it was run: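 ME-180 AP-1-bla, 2500 cells/well, Opti-MEM + 0.5% dialyzed FBS; overnight 37 °C; cpd 15-pt titration, 5 h 37 °C; CellTiter-Glo 30 min RT; luminescence read; normalised to TOAB and DMSO controls.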

[19] = qHTS assay to identify small molecule agonists of the AP-1 signaling pathway (AID 1159526; calls by dose curve; further: on the % scale 0 is the no-effect control and ±100 the full control effect)
[20] = target: Bile acid receptor (Homo sapiens) (UniProt Q96RI1); test: qHTS assay to identify small molecule antagonists of the farnesoid-X-receptor (FXR) signaling pathway (AID 743217; active means well fitted inhibition curve with a large enough effect in the signal ratio in the repeat runs, not every such curve was filed as active; the % refers to the signal ratio; further: on the % scale 0 is the no-effect control and ±100 the full control effect)
How it was run: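 HEK 293T FXR-UAS-bla, 5000 cells/well; compound + CDCA 50 uM final; 16 h, 37 °C; B/G FRET substrate 2 h RT; fluorescence.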

CCOC(=O)CCc1ccccc1
inactive: outcome [1] | outcome [2] | outcome [3] | outcome [4] | Potency [5] | outcome [6] | outcome [7] | outcome [8] | outcome [9] | outcome [10] | outcome [11] | outcome [12] | outcome [13] | outcome [14] | outcome [15] | outcome [16] | outcome [17] | outcome [18] | outcome [19]

C=CCOCC(CO)(COCC=C)COCC=C
inactive: outcome [1] | outcome [2] | outcome [3] | outcome [4] | outcome [7] | outcome [8] | outcome [9] | outcome [10] | outcome [11] | outcome [12] | outcome [13] | outcome [14] | outcome [15] | outcome [16] | outcome [17] | outcome [18] | outcome [19]

Nc1ccc(S(=O)(=O)NC(=O)c2ccccc2)cc1
inactive: outcome [1] | outcome [2] | outcome [3] | outcome [4] | Potency [5] | outcome [7] | outcome [10] | outcome [11] | outcome [12] | outcome [13] | outcome [14] | outcome [15] | outcome [16] | outcome [17] | outcome [18] | outcome [19]

C1=C\CC/C=C\CC/1
inactive: outcome [1] | outcome [2] | outcome [3] | outcome [4] | Potency [5] | outcome [7] | outcome [8] | outcome [9] | outcome [10] | outcome [11] | outcome [12] | outcome [13] | outcome [14] | outcome [15] | outcome [16] | outcome [17] | outcome [18] | outcome [19]

NC(=O)C1(N2CCCCC2)CCN(CCCC(=O)c2ccc(F)cc2)CC1
inactive: outcome [1] | outcome [2] | outcome [3] | outcome [4] | Potency [5] | outcome [7] | outcome [8] | outcome [10] | outcome [11] | outcome [12] | outcome [13] | outcome [14] | outcome [15] | outcome [16] | outcome [17] | outcome [18] | outcome [19]

CC(C)C(=O)c1ccccc1
inactive: outcome [1] | outcome [2] | outcome [3] | outcome [4] | outcome [10] | outcome [11] | outcome [12] | outcome [13] | outcome [14] | outcome [15] | outcome [16] | outcome [17] | outcome [18] | outcome [19]

C=CCOC(=O)c1ccc(C(=O)OCC=C)c(C(=O)OCC=C)c1
inactive: outcome [1] | outcome [2] | outcome [3] | outcome [4] | Potency [5] | outcome [8] | outcome [9] | outcome [10] | outcome [11] | outcome [12] | outcome [13] | outcome [14] | outcome [15] | outcome [16] | outcome [17] | outcome [18] | outcome [19]

COc1ccc(/C=N/NC(=O)c2ccncc2)cc1OC
inactive: outcome [1] | outcome [2] | outcome [3] | outcome [4] | Potency [5] | outcome [10] | outcome [11] | outcome [12] | outcome [13] | outcome [14] | outcome [15] | outcome [16] | outcome [17] | outcome [18] | outcome [19]

O=C1OC(=O)c2ccccc21
inactive: outcome [1] | outcome [2] | outcome [3] | outcome [4] | outcome [20] | outcome [6] | outcome [9] | outcome [10] | outcome [12] | outcome [13] | outcome [14] | outcome [15] | outcome [16] | outcome [17] | outcome [18] | outcome [19]

CCCCCCCCCCCCCCCCCCN(C)C
inactive: outcome [1] | outcome [2] | outcome [3] | outcome [4] | Potency [5] | outcome [7] | outcome [8] | outcome [9] | outcome [10] | outcome [12] | outcome [13] | outcome [14] | outcome [15] | outcome [16] | outcome [17] | outcome [18] | outcome [19]

CC(=O)OCC(=O)[C@@]1(O)[C@H](OC(C)=O)C[C@H]2[C@@H]3CCC4=CC(=O)C=C[C@]4(C)[C@@]3(F)[C@@H](O)C[C@@]21C
inactive: outcome [1] | outcome [2] | outcome [3] | outcome [20] | Potency [5] | outcome [6] | outcome [7] | outcome [8] | outcome [9] | outcome [10] | outcome [11] | outcome [12] | outcome [13] | outcome [14] | outcome [15] | outcome [16] | outcome [17] | outcome [18] | outcome [19]

Nc1cc(S(=O)(=O)O)ccc1S(=O)(=O)O
inactive: outcome [1] | outcome [2] | outcome [3] | outcome [20] | Potency [5] | outcome [6] | outcome [7] | outcome [8] | outcome [9] | outcome [10] | outcome [11] | outcome [12] | outcome [13] | outcome [14] | outcome [15] | outcome [16] | outcome [17] | outcome [18] | outcome [19]

BrC/C=C/CBr
inactive: outcome [1] | outcome [2] | outcome [3] | outcome [4] | outcome [20] | Potency [5] | outcome [6] | outcome [7] | outcome [10] | outcome [11] | outcome [12] | outcome [13] | outcome [14] | outcome [15] | activity, negative = cytotoxicity [16] -4.58% [at 19 µM] | activity change, negative = inhibition [17] -16.8% [at 19 µM] | viability change, negative = cytotoxic [18] 1.78% [at 15.8 µM] | activation [19] -6.33% [at 15.8 µM]

CC(C)CCCCCCOC(=O)C1CCCCC1C(=O)OCCCCCCC(C)C (configuration not stated)
inactive: outcome [1] | outcome [2] | outcome [3] | outcome [20] | Potency [5] | outcome [6] | outcome [7] | outcome [8] | outcome [9] | outcome [10] | outcome [11] | outcome [12] | outcome [13] | outcome [14] | outcome [15] | outcome [16] | outcome [17] | outcome [18] | outcome [19]

O=CN1CCOCC1
inactive: outcome [1] | outcome [2] | outcome [3] | outcome [4] | Potency [5] | outcome [7] | outcome [10] | outcome [11] | outcome [12] | outcome [13] | outcome [14] | outcome [15] | outcome [16] | outcome [17] | outcome [18] | outcome [19]

CCCCOC(=O)C(=O)OCCCC
inactive: outcome [1] | outcome [2] | outcome [3] | outcome [4] | outcome [20] | Potency [5] | outcome [6] | outcome [7] | outcome [10] | outcome [11] | outcome [12] | outcome [13] | outcome [14] | outcome [15] | outcome [16] | outcome [17] | outcome [18] | outcome [19]

CCC(C)N (configuration not stated)
inactive: outcome [1] | outcome [2] | outcome [3] | outcome [4] | Potency [5] | outcome [6] | outcome [9] | outcome [10] | outcome [11] | outcome [12] | outcome [13] | outcome [14] | outcome [15] | outcome [16] | outcome [17] | outcome [18] | outcome [19]
